Screens from PubChem.
Bcl-xL primary: inhibitors of human Bcl-xL | Q07817 | GST-Bcl-xL / FITC-Bim BH3 peptide fluorescence polarization | inhibition, % at 10.9 µM | actives 0.7% (n = 320,000) | AID 2129;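 active = inhibition above the mean of all tested compounds plus 3 SD, cutoff set per campaign, cut at about 30% in these data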;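 also: 0% = DMSO wells and 100% = unlabeled Bim-BH3 peptide competitor; inhibitors lower millipolarization by displacing the labeled peptide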
Target sequence (Q07817 whole entry, looked up): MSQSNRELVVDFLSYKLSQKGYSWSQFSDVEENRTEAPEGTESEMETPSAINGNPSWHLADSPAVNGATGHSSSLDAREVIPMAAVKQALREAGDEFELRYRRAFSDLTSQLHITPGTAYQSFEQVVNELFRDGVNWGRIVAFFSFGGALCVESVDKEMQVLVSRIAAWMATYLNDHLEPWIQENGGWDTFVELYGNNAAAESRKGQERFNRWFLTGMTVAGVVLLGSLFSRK
eLon inh: inhibitors of E. coli Lon protease; actives 0.42% (n = 360,000); P0A9M0; inhibition, % at 7.94 µM; purified E. coli Lon protease, fluorescence polarization; in the data active = inhibition above about 13%, passing the limit was not always enough;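 also: 0% = enzyme with probe and DMSO and 100% = no enzyme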
GLD-1 RNA inh: GLD-1-TGE RNA interaction inhibition (C. elegans); Q17339; purified GLD-1 + fluorescein TGE RNA, fluorescence polarization; inhibition, % at 5.96 µM; actives 0.44% (n = 320,000); AID 2280;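 active = percent inhibition above a per-plate cutoff, the plate mean of test compounds plus 3 SD, cut at about 30% in these data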;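 also: 0% = DMSO wells with GLD-1 and probe and 100% = wells lacking GLD-1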
EBV gp42 block: blocks Epstein-Barr virus glycoprotein 42 binding; Q1HVG2; Fluorescence polarization binding assay, mP read-out; inhibition, % (tested at 21.74 µM); actives 0.42% (n = 220,000); AID 1085; in the data active = inhibition above about 50%
Target sequence (Q1HVG2 whole entry, looked up): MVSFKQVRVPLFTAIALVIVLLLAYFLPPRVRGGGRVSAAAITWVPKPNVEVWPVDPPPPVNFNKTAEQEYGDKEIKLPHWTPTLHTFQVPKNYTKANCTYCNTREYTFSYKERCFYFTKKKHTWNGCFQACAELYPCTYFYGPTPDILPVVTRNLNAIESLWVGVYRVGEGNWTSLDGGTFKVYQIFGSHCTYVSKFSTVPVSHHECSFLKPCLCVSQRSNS
MEX-5 binding: C. elegans MEX-5 TCR-2 RNA binding activity; Q9XUB2; AID 1832; actives 0.38% (n = 300,000); activity score (negative = inhibition of binding), % at 10 µM; MEX-5/FITC-TCR2 RNA binding, fluorescence polarization; stronger effect = lower value;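 active = inhibition past about -25% in most replicates, and total fluorescence under double the plate's negative control median, limit read from the data; inconclusive = replicates evenly split on the limit, or fluorescence at least double controls; inactive = too little inhibition in most replicates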;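 also: 0% = DMSO and -100% = 5 µM competing unlabeled TCR2 RNA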
eLon confirm: confirmation of E. coli Lon protease inhibitors; actives 31% (n = 1,400); purified E. coli Lon, fluorescence polarization; shares compounds with eLon inh; AID 602230; inhibition, % at 7.94 µM; in the data active = inhibition above about 16%;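 also: 0% = enzyme with probe and DMSO and 100% = no enzyme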
Starred values were filed as active, the others as inactive; ? = inconclusive; . = no result shown; + = active, no number. A selection: hits, their analogues and other compounds. The true share with any hit is near 1.3%.

SMILES	Bcl-xL primary	eLon inh	GLD-1 RNA inh	EBV gp42 block	MEX-5 binding	eLon confirm
COCCN(C(=O)C1=COCCO1)c1c(N)n(Cc2ccccc2)c(=O)[nH]c1=O	9	28*	8	.	-5	7
Cn1c(C(=O)NCCN2CCOCC2)cc2c(=O)n(C)c3ccccc3c21	2	0	8	-26	-4	.
O=C1c2cccc3c(O)ccc(c23)C(=O)N1Cc1ccco1	.	+	.	172*	?	+
C[C@H](CO)N1C[C@H](C)[C@@H](CN(C)C(=O)C2CCOCC2)Oc2ncc(Br)cc2C1=O	.	1	.	.	.	.
Cc1cc(=O)n(CCO)c(O)c1C#N	12	-1	26	-2	-10	.
CCCN1CCN(S(=O)(=O)c2cn(C)nc2C)CC1	66*	22*	27	.	-22	14
C=CCN(CC=C)C(=S)Nc1cc(Cl)ccc1OC	3	7	2	-9	2	.
Cc1ccc(S(=O)(=O)N2CCc3cc4c(cc3C2C)OCCCO4)cc1 (stereo unspecified)	-2	18*	8	.	1	2
Cc1ccc(NC(=O)COC(=O)CCc2c[nH]c(=O)[nH]2)cc1	9	31*	-2	-10	-13	52*
Nc1nc(Cl)cc(Oc2ccc([N+](=O)[O-])cc2)n1	6	16*	-7	.	-1	20*
COC(=O)C1=C(C)NC2=C(C(=O)CCC2)C1c1ccc(-c2ccsc2C(=O)OC)o1 (stereo unspecified)	6	18*	0	-8	-1	-27
CCCn1c(NC(=O)CSCC(=O)Nc2cc(C)on2)nc2ccccc21	-9	22*	2	.	-1	-4
O=C(O)CN1CCN(Cc2ccc(Cl)cc2)C1=O	4	-9	2	3	-1	.
COc1cc(S(=O)(=O)NC2CCCC2)ccc1-n1cnnn1	6	22*	9	.	1	-7
Cc1ccc(C(=O)N2CCCN(c3nc4cc5c(cc4cc3C#N)OCO5)CC2)cc1	87*	73*	58*	.	-5	5
Nc1ccc(S(=O)(=O)Nc2nc3ccccc3o2)cc1	16	-12	3	.	-3	.
O=C1c2cccc3cccc(c23)C(=O)N1CCN1CCN(CC(O)COCc2ccc(Cl)cc2)CC1 (stereo unspecified)	6	11	3	-11	-8	.
Cn1nc(-c2ccccc2)c(-c2nc(-c3cccc(Cl)c3)no2)c1Cl	0	6	3	-18	1	.
O=C(NCCc1nc(-c2ccccc2)cs1)c1ccc(Br)cc1	5	0	8	6	2	.
COc1ccc(CCN2C(=O)N[C@@H](C(C)C)C2=O)cc1	0	2	2	.	3	.
c1ccc(C2OC3c4cccc5cccc(c45)C3N2c2ccccc2)cc1 (stereo unspecified)	10	56*	8	-14	1	2
C[C@H]1COC(=O)[C@@H](NC(=O)OCC2c3ccccc3-c3ccccc32)C/C=C\C[C@H](CC(=O)NCCO)C(=O)N1	.	-5	9	.	.	.
CCN(CC(=O)Nc1cc(Cl)ccc1C)C(=O)c1ccc2c(c1)NC(=O)C(C)S2 (stereo unspecified)	-11	-7	7	.	-2	.
Cc1cc(NC(=O)CSc2cn(CCNC(=O)c3ccccc3)c3ccccc23)no1	4	20*	0	-4	-3	-7
CCCCCC(C)NC(=O)c1cc(S(=O)(=O)N2CCCCC2)ccc1N1CCOCC1 (stereo unspecified)	5	22*	7	.	.	6
SMILES	Bcl-xL primary	eLon inh	GLD-1 RNA inh	EBV gp42 block	MEX-5 binding	eLon confirm
Brc1ccc(-n2cc(-c3ccccc3)c3c(NN4CCOCC4)ncnc32)cc1	5	0	5	-2	-3	.
CCOC(=O)c1c(C)[nH]c(C(=O)OCC(=O)NCc2ccco2)c1C	.	2	.	.	.	.
O=C1Nc2ccccc2SC1=Cc1ccccc1	.	17	.	.	.	.
Cc1cc(NS(=O)(=O)c2ccc(Nc3nc(-c4ccc(C)c(C)c4)cs3)cc2)no1	1	-9	6	11	3	.
COc1cc(NC(=O)c2ccccc2F)ccc1NC(=O)c1cc2ccccc2o1	.	16*	.	.	-1	3
O=C1C(=Cc2cccn2-c2ccccc2)C(=O)c2ccccc21	41*	62*	105*	-44	?	39*
O=C(Nc1cccc(Cl)c1Cl)c1csc([C@@H]2O[C@H](CO)[C@H](O)[C@H](O)[C@H]2O)n1	.	15*	.	.	.	2
CNC[C@H]1OCc2ccccc2-c2ccccc2C(=O)N([C@@H](C)CO)C[C@H]1C	.	-4	.	.	.	.
Cc1cccc(/N=C/c2sc3ccccc3c2O)n1	-46	-46	-61	-18	-1	.
COc1cc(C(CC(=O)N2CCCC2)c2c(OC)cc(OC)c3ccc(=O)oc23)cc(OC)c1OC (stereo unspecified)	36*	37*	55*	-12	-39*	14
CC1CCOC2(O1)C(=O)Nc1ccccc12 (stereo unspecified)	6	-3	0	-2	1	.
O=C1N[C@@H](Cc2ccccc2)C(=O)N2[C@H]1C[C@]1([C@]34C[C@H]5C(=O)N[C@@H](Cc6ccccc6)C(=O)N5[C@H]3N(S(=O)(=O)c3ccccc3)c3ccccc34)c3ccccc3N(S(=O)(=O)c3ccccc3)[C@H]21	5	55*	3	.	1	12
CCOc1cc(C(c2c(O)nc(SC)[nH]c2=O)c2c(O)nc(SC)[nH]c2=O)ccc1O	84*	49*	68*	.	-21	41*
Cn1c(N2CCCCC2)nc2c1c(=O)[nH]c(=O)n2C	6	2	3	-4	-1	.
O=C(N/N=C/C(Cl)=C\c1ccccc1)c1cnccn1	1	-9	7	-2	-4	.
S=c1[nH]nc(Cn2cnc3ccccc32)n1-c1ccccc1	-2	-2	1	-7	2	.
Cc1ccccc1N=Cc1cccc(O)c1O	36*	15*	0	19	0	30*
Brc1ccc(C2=CSC3=NCCN23)cc1	7	6	9	10	-1	.
COc1cccc2c1C(=O)c1ccc3ccccc3c1C2=O	1	5	4	-3	0	.
CN(C(=O)CN1CCN(c2cc(-c3cccc4oc5ccccc5c34)ncn2)CC1)c1ccccc1	.	0	.	.	.	.
N#Cc1c(NCc2ccccc2)ccnc1NCc1cccnc1	0	17*	6	-21	1	-54
Nc1ccc2c3c(cccc13)-c1ccccc1-2	.	189*	.	.	.	+
COc1ccc(N2C(=O)c3cccc4c(N(C)CCO)ccc(c34)C2=O)cc1	.	67*	.	.	?	22*
CCOc1ccc(NC(=O)C(CC(=O)O)Cc2ccc(C)cc2)cc1 (stereo unspecified)	.	3	.	.	-1	.
Clc1ccccc1N=Nc1ccccn1	.	+	.	.	.	10
COc1ccc(N2CCCC2)c(NC(=O)c2ccc([N+](=O)[O-])o2)c1	76*	41*	74*	.	-10	-10
